# Test results from PubChem BioAssay.
# Values joined by “and” are separate entries in the source; they are usually repeats but may differ in a detail not shown here. Equal values may be shown once. Active and inactive are the calls of the source.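 The calls were made as follows, unless noted: active = compound raises GLP1 secretion from the human gut endocrine cells, with no numeric limit stated; inactive = the rest.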
# Legend:
# [1] = P. berghei load reduction in hepatocytes – cell-based, HepG2, luciferase luminescence, HepG2 viability, primary screen (AID 624349; in the data active = parasite load remaining mostly below about 12%, no sharp cut-off; inactive = mostly above about 10%;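 also: 100% = mean of DMSO negative control wells on the same plate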); conditions: P. berghei liver stage in HepG2, luciferase luminescence, concentration not given here; parasite load remaining: stronger effect = lower value; viability: measured here: HepG2 viability without parasites
# [2] = Wnt pathway potentiators raising nuclear beta-catenin – imaging, WNT3A-conditioned medium, mouse C2C12, NPC library, primary screen (AID 1117326; in the data active = nuclear beta-catenin stimulation mostly above about 4.2%, no sharp cut-off; inactive = mostly below about 10%); conditions: stronger effect = higher value
# [3] = stimulators of insulin release from INS-1E, primary screen, cell-based, 5 mM glucose, NPC library (AID 1117329;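 active = compound raises insulin release from rat beta cells at 5 mM glucose, no numeric limit stated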); conditions: rat INS-1E insulin secretion, at 10 µM, stronger effect = higher value
# [4] = growth inhibition of GSK3B-pretreated HCT116 cells – cell-based, CellTiter-Glo, 0.2 to 20 µM (AID 1117336;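 active = compounds lowering colon cancer cell viability after pretreatment blocking the GSK3B kinase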); conditions: HCT116 viability after GSK3B inhibitor, at 20 µM, stronger effect = higher value
# [5] = inhibition of endothelial tube formation, primary screen, imaging, VEGF stimulated, CD31 staining, tube area, NPC library (AID 1117340;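 active = compound that reduces growth-factor-driven endothelial tube area in a mixed cell culture, no cutoff stated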); conditions: VEGF-stimulated ADSC/ECFC co-culture, at 10 µM, stronger effect = higher value
# [6] = GLP1 release stimulators, primary, NCI-H716, NPC library (AID 1117341); conditions: NCI-H716 cells, at 10 µM, stronger effect = higher value
# [7] = HCT116 colon cancer cell growth inhibition, primary screen, CellTiter-Glo luminescence, NPC library (AID 1117342;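 active = compounds that lower survival of HCT116 colon cancer cells in the luminescence readout, no numeric limit stated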); conditions: at 20 µM (top of the series)
# [8] = reduced SW480 viability measured with CellTiter-Glo, NPC library, primary (AID 1117343;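 active = compounds that lower viability of the colon cancer cells in the luminescence readout, with no numeric limit stated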); conditions: CellTiter-Glo luminescence; at 20 µM (top of the series)
# [9] = NPC library primary testing for decreased DLD-1 cell viability via CellTiter-Glo (AID 1117346;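 active = compounds that lower survival of DLD-1 colon cancer cells in the luminescence readout, no cutoff given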); conditions: DLD-1 viability, CellTiter-Glo luminescence; at 20 µM (top of the series)
# [10] = EMT-state selective cytotoxicity in co-culture – imaging, PC-3E GFP, TEM4-18 mCherry, primary screen (AID 1345086;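 active = compounds killing one labelled cell type while sparing the other, by normalised counts and ratio limits, not self-fluorescent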;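 as to all read-outs here: cells exposed to compound for 72 h before imaging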;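 as to red/green cell ratio (normalised): normalised mesenchymal count divided by normalised epithelial count so high means epithelial killing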); conditions: PC-3E GFP / TEM4-18 mCherry co-culture, imaging cell counts, at 1 µM; for red/green cell ratio (normalised): actives lie on both sides
# [11] = tested on: Aerobactin synthetase IucA (Klebsiella pneumoniae hvKP1); test: IucA enzyme inhibition, primary screen, biochemical, Spectrum library (AID 1346200; call rule not given here;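 also: 100% = wells without compound and 0% = wells lacking enzyme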); conditions: malachite green pyrophosphate, A620, at 8 µM, stronger effect = lower value
# [12] = viability loss with induced miR-34 in A549 – imaging, A549 dox-inducible miR-34, nuclei and caspase counts, primary screen (AID 1347080;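 active = compounds whose cell count with miR-34 switched on is under 0.7 times the count with it off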); conditions: A549 miR-34 inducible, Hoechst nuclei count, 48 h
# [13] = target: NAD(+) hydrolase SARM1 (Homo sapiens) (UniProt Q6SZW1); test: blocking NAD cleavage by SARM1 SAM-TIR – cell lysate, NAD-Glo luminescence (AID 1508614;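 active = compound whose remaining NAD level is above about 45 nM, limit read from the data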;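 also: higher remaining NAD means stronger inhibition of SARM1 NADase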); conditions: SAM-TIR HEK293T lysate NADase, at 1 µM, stronger effect = higher value
# Sequence of NAD(+) hydrolase SARM1 (Homo sapiens) (Q6SZW1 whole entry, looked up, the tested form may be a part): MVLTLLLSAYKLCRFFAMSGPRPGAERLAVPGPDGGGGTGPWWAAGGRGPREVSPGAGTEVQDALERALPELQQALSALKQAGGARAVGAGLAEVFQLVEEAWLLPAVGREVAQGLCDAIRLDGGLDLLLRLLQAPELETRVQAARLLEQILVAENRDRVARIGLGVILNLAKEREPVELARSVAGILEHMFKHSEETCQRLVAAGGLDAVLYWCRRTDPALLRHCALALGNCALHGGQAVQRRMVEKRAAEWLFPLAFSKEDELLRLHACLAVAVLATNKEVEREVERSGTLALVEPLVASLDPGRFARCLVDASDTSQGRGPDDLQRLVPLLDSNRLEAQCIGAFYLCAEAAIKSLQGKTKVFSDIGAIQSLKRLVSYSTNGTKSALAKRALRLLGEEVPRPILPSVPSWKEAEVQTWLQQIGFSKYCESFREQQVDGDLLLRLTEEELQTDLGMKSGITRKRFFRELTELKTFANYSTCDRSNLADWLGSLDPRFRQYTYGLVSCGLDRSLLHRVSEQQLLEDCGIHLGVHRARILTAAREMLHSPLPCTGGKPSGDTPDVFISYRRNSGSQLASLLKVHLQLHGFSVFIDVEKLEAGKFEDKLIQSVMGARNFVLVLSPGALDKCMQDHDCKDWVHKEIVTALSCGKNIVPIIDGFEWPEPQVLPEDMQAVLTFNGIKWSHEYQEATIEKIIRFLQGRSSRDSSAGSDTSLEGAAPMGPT
# [14] = target: Mitogen-activated protein kinase 7 (Homo sapiens) (UniProt Q13164); test: Gal4-ERK5 driven luciferase induction – cell-based, HTS, primary screen (AID 1508626;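 active = luciferase signal above three times the same-plate solvent-only control wells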;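 also: luciferase driven by Gal4-ERK5 fusion binding five Gal4 sites before minimal TATA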); conditions: HeLa Gal4-ERK5 transactivation, 18 h, at 5 µM, stronger effect = higher value
# Sequence of Mitogen-activated protein kinase 7 (Homo sapiens) (Q13164 whole entry, looked up, the tested form may be a part): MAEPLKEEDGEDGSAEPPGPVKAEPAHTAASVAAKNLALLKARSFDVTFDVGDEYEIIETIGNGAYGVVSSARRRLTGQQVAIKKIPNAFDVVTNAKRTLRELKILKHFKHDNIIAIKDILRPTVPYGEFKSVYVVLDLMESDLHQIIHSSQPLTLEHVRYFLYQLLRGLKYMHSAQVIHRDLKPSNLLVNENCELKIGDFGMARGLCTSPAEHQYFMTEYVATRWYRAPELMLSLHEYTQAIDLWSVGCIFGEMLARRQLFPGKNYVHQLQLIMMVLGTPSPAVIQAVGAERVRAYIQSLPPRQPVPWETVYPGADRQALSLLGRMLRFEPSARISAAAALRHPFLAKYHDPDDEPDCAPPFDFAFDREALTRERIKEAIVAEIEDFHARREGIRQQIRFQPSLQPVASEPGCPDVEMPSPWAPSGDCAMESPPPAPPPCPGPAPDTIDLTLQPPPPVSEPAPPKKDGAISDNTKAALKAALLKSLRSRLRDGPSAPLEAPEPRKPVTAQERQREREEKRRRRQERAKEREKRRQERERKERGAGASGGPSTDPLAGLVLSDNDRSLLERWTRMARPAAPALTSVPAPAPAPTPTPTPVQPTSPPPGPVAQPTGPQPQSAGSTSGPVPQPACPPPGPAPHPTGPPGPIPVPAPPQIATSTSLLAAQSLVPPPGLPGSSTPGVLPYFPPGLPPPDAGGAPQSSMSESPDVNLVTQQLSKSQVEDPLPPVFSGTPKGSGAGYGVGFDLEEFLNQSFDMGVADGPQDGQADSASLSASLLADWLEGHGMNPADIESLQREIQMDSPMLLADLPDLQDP
# [15] = galactose survival enhancers in mitochondrial complex I cybrids – cell-based, galactose medium, ATP luminescence, primary screen (AID 1645843;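 active = z-score of at least 1.8 in each of two replicates, scored against plate mean and spread of sample wells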;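 also: positive z means more ATP and so rescue of galactose-driven cybrid death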); conditions: complex I mutant cybrid cells, 72 h, stronger effect = higher value
# [16] = MELAS cybrid and Rieske KO viability enhancers – cell-based, MELAS cybrids, Rieske KO mouse fibroblasts, CellTiter-Glo, primary screen (AID 1508586;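 active = mean z-score across replicates of 1.96 or higher in either the MELAS or the Rieske mutant cell line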;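 also: z relative to plate mean and SD of compound and empty wells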); conditions: low glucose
# [17] = target: 6-phosphogluconate dehydrogenase, decarboxylating (Homo sapiens) (UniProt P52209); test: inhibition of human phosphogluconate dehydrogenase – biochemical, recombinant enzyme, NADPH absorbance, primary screen (AID 1159550;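 active = at least 20% inhibition of 6-phosphogluconate dehydrogenase activity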); conditions: recombinant 6PGD, NADPH absorbance 341 nm; at 10 µM; stronger effect = higher value
# Sequence of 6-phosphogluconate dehydrogenase, decarboxylating (Homo sapiens) (P52209 whole entry, looked up): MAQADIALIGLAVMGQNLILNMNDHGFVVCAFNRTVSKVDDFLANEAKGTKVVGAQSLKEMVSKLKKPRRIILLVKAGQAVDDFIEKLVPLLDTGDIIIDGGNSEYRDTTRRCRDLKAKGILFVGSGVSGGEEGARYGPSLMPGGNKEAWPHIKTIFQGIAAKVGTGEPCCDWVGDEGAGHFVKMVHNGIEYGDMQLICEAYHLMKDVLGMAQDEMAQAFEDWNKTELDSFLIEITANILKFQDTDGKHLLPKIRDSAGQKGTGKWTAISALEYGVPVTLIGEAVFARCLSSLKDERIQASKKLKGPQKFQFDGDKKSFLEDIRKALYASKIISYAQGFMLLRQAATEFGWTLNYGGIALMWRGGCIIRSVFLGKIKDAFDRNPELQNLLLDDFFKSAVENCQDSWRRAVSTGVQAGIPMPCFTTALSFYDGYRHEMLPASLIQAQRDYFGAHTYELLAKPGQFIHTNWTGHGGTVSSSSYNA
# [18] = measured here: epithelial PC-3E GFP cell survival
# [19] = measured here: mesenchymal TEM4-18 mCherry cell survival
# [20] = measured here: relative caspase fold change +Dox/-Dox
# [21] = measured here: total cells with miR-34 induction, stronger effect = lower value
# [22] = measured here: total cells without miR-34 induction
# [23] = MELAS cybrid survival, CellTiter-Glo 48 h, stronger effect = higher value
# [24] = Rieske KO mouse fibroblast survival, CellTiter-Glo 72 h
structure (smiles),measurement,setting,value
CN1CCN(C(=O)O[C@H]2c3nccnc3C(=O)N2c2ccc(Cl)cn2)CC1,parasite load remaining,[1],62.4% (inactive)
same,viability,[1],93.7%
same,nuclear beta-catenin stimulation,[2]; at 10 µM,-0.9% (inactive)
same,nuclear beta-catenin stimulation,"[2]; stimulation, at 2 µM",-0.8%
same,insulin secretion stimulation,[3],2.3% (inactive)
same,viability decrease,[4],2.2% (inactive)
same,tube area decrease,[5],-7.8% (inactive)
same,GLP1 secretion stimulation,[6],-0.8% (inactive)
same,inhibition of viability,[7],-1.1% (inactive)
same,viability decrease (inhibition),[8],5.5% (inactive)
same,viability decrease (inhibition),[9],-2.6% (inactive)
same,red/green cell ratio (normalised),[10],0.85 (inactive)
same,normalised cell number,[10]; [18],1.07
same,normalised cell number,[10]; [19],0.91
same,activity remaining,[11],110% (inactive)
same,fold change,[12]; stronger effect = lower value,0.943 (inactive) and 0.981 (inactive)
same,fold change,[12]; [20],1.01 and 4.25
same,cell count,[12]; [21],9050 and 10100
same,cell count,[12]; [22],9590 and 10300
same,remaining NAD,[13],10 nM (inactive)
same,luciferase signal,[14],40 AU (inactive)
same,z-score,[15],0.52 (inactive)
CCOC(=O)c1cncn1C(C)c1ccccc1 (stereo not drawn),parasite load remaining,[1],51% (inactive) and 69.2% (inactive)
same,viability,[1],95.5% and 111%
same,nuclear beta-catenin stimulation,[2]; at 10 µM,1.8% (inactive)
same,nuclear beta-catenin stimulation,"[2]; stimulation, at 2 µM",3.6%
same,insulin secretion stimulation,[3],-0.5% (inactive)
same,viability decrease,[4],-7.2% (inactive)
same,tube area decrease,[5],11% (inactive)
same,GLP1 secretion stimulation,[6],-1.9% (inactive)
same,inhibition of viability,[7],-15.8% (inactive)
same,viability decrease (inhibition),[8],22.4% (inactive)
same,viability decrease (inhibition),[9],-22.4% (inactive)
same,z-score,[16]; [23],-0.441 (inactive)
same,z-score,[16]; [24],0.585
same,z-score,[15],0.035 (inactive) and 0.295 (inactive)
CC1Sc2c(C(=O)O)c(=O)c3cc(F)c(N4CCNCC4)cc3n21 (stereo not drawn),nuclear beta-catenin stimulation,[2]; at 10 µM,-0.2% (inactive)
same,nuclear beta-catenin stimulation,"[2]; stimulation, at 2 µM",2.5%
same,insulin secretion stimulation,[3],1.4% (inactive)
same,viability decrease,[4],43.4% (inactive)
same,tube area decrease,[5],-8.5% (inactive)
same,GLP1 secretion stimulation,[6],2.3% (inactive)
same,inhibition of viability,[7],50.6% (active)
same,viability decrease (inhibition),[8],40.9% (inactive)
same,viability decrease (inhibition),[9],40.8% (inactive)
same,red/green cell ratio (normalised),"[10]; counts scaled to control wells, 1 = unselective",1.16 (inactive)
same,normalised cell number,[10]; [18],1
same,normalised cell number,[10]; [19],1.16
CN[C@@H](C)[C@H](O)c1ccccc1,nuclear beta-catenin stimulation,[2]; at 10 µM,1.4% (inactive)
same,nuclear beta-catenin stimulation,"[2]; stimulation, at 2 µM",0.6%
same,insulin secretion stimulation,[3],0% (inactive)
same,viability decrease,[4],-2.5% (inactive)
same,tube area decrease,[5],-1.6% (inactive)
same,GLP1 secretion stimulation,[6],0.8% (inactive)
same,inhibition of viability,[7],-12.5% (inactive)
same,viability decrease (inhibition),[8],5.5% (inactive)
same,viability decrease (inhibition),[9],-4.6% (inactive)
same,inhibition,[17],16.5% (inactive)
Clc1ccc(C(c2ccc(Cl)cc2)C(Cl)(Cl)Cl)cc1,nuclear beta-catenin stimulation,[2]; at 10 µM,0.9% (inactive)
same,nuclear beta-catenin stimulation,"[2]; stimulation, at 2 µM",-0.7%
same,insulin secretion stimulation,[3],2.7% (inactive)
same,viability decrease,[4],94.4% (active)
same,tube area decrease,[5],18.6% (inactive)
same,GLP1 secretion stimulation,[6],2.8% (inactive)
same,inhibition of viability,[7],73.4% (active)
same,viability decrease (inhibition),[8],124% (active)
same,viability decrease (inhibition),[9],84.5% (active)
same,inhibition,[17],4.6% (inactive)
same,luciferase signal,[14],48 AU (inactive)
CC[C@]1(O)CC[C@H]2[C@@H]3CCC4=CCCC[C@@H]4[C@H]3CC[C@@]21C,parasite load remaining,[1],95.1% (inactive)
same,viability,[1],75.2%
same,nuclear beta-catenin stimulation,[2]; at 10 µM,8.1% (inactive)
same,nuclear beta-catenin stimulation,"[2]; stimulation, at 2 µM",0.5%
same,insulin secretion stimulation,[3],1.8% (inactive)
same,viability decrease,[4],70.7% (active)
same,tube area decrease,[5],66.4% (active)
same,GLP1 secretion stimulation,[6],2.3% (inactive)
same,inhibition of viability,[7],64.1% (active)
same,viability decrease (inhibition),[8],97.8% (active)
same,viability decrease (inhibition),[9],73% (active)
NC(=O)OCCCc1ccccc1,parasite load remaining,[1],136% (inactive)
same,viability,[1],89.7%
same,nuclear beta-catenin stimulation,[2]; at 10 µM,0.8% (inactive)
same,nuclear beta-catenin stimulation,"[2]; stimulation, at 2 µM",0.3%
same,insulin secretion stimulation,[3],-2.9% (inactive)
same,viability decrease,[4],-9.45% (inactive)
same,tube area decrease,[5],18% (inactive)
same,GLP1 secretion stimulation,[6],0.9% (inactive)
same,inhibition of viability,[7],4.5% (inactive)
same,viability decrease (inhibition),[8],-4.9% (inactive)
same,viability decrease (inhibition),[9],-16.8% (inactive)
same,fold change,[12]; stronger effect = lower value,0.887 (inactive)
same,fold change,[12]; [20],1.34
same,cell count,[12]; [21],9650
same,cell count,[12]; [22],10900
same,z-score,[16]; [23],-0.606 (inactive)
same,z-score,[16]; [24],-0.33
same,z-score,[15],0.64 (inactive)
